MCF10A rerep = A quantitative high throughput screen for small molecules that induce DNA re-replication in MCF 10a normal breast cells. MCF 10A DNA re-replication, Hoechst nuclear intensity, 48 h. Potency, µM (titrated, usually from 46.1 µM), for the others: at the top dose activity, positive = re-replication, usual class: activators. 2.9% of 350,000 active; further: % of control where 0% means no effect; nearly all actives have a fitted effect of over 50% in size
SW480 rereplic = A quantitative high throughput screen for small molecules that induce DNA re-replication in SW480 colon adenocarcinoma cells; SW480 DNA re-replication, Hoechst DNA content imaging, 48 h; AID 624297, 2012; 1.8% of 340,000 active; Potency, µM (series often up to 46.1 µM), without a hit: at the highest dose re-replication activation, most hits filed as activators; further: % of control where 0% means no effect; nearly all actives have a fitted effect of over 55% in size
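Image-based read-out: total Hoechst fluorescence of nuclei (405 nm excitation, 500-530 nm emission), with hits raising the fraction of high-intensity nuclei. SW480 colon cells incubated 48 hr with compounds at 37 C.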
RORg inh = qHTS for inhibitors of ROR gamma transcriptional activity | Nuclear receptor ROR-gamma (Mus musculus), P51450 | Drosophila S2 Gal4-RORgamma UAS-luciferase reporter, 20 h | Potency, µM (series often up to 53.6 µM), for inactives: top-dose activity change, negative = inhibition, most hits filed as inhibitors | 5.4% of 310,000 active; further: on the % scale 0 is the no-effect control and ±100 the full control effect; nearly all actives have a fitted effect of over 60% in size
Target sequence (P51450 whole entry, looked up, the tested form may be a part): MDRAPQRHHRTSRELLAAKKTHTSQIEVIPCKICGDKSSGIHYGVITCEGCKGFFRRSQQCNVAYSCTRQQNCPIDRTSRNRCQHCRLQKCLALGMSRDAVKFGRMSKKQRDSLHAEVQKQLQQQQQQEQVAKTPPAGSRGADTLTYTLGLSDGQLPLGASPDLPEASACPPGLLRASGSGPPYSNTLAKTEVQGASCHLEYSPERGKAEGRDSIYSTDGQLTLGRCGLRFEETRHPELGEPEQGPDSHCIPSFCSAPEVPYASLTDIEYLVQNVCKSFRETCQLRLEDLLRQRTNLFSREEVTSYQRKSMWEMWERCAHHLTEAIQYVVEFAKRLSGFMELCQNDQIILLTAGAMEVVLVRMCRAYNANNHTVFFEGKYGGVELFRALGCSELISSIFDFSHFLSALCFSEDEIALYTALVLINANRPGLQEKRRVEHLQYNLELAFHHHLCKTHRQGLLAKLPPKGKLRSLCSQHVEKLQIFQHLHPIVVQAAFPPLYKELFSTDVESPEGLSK
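A Gal4/UAS one-hybrid system in insect cells: metallothionein-promoter Gal4–ROR gamma fusion plus Photinus luciferase reporter. Copper sulfate 700 uM final, 20 hr ambient incubation, luminescent detection after 10 min with reagent.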
Gal4-VP16 FLuc = VP16 counterscreen qHTS for inhibitors of ROR gamma transcriptional activity | 3.5% of 310,000 active | Potency, µM (highest dose often 53.6 µM), inactives show at the highest dose activity, negative = inhibition, usual class: inhibitors | AID 2546, 2010 | Drosophila S2 Gal4-VP16 UAS-luciferase, luminescence, 20 h;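 further: Gal4-VP16 expression switched on by copper sulfate through the metallothionein promoter; on the % scale 0 is the no-effect control and ±100 the full control effect; nearly all actives have a fitted effect of over 50% in size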
KB-V1 cytotox = qHTS assay for MDR1-selective chemotherapeutics: Primary screen using the drug-selected MDR subline cells KB-V1; Potency, µM (series often up to 46.1 µM), hits mostly cytotoxic; KB-V1 MDR cells viability, CellTiter-Glo, 72 h; AID 1347076, 2019; 3.4% of 400,000 active; further: on the % scale 0 is the no-effect control and ±100 the full control effect; nearly all actives have a fitted effect of over 60% in size
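Readout: CellTiter-Glo luminescence, 10 min after addition. Cells: KB-V1 MDR subline, 72 h at 37 degrees C with compound. Analysis: corrected, normalized data fitted to concentration-effect curves.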
KB-3-1 tox = qHTS assay for MDR1-selective chemotherapeutics: Primary screen using the parental adenocarcinoma cell KB-3-1; KB-3-1 viability, CellTiter-Glo ATP luminescence, 72 h; Potency, µM (doses to about 46.1 µM), most hits filed as cytotoxic; 1.4% of 400,000 active; AID 1347075, 2019; further: on the % scale 0 is the no-effect control and ±100 the full control effect; nearly all actives have a fitted effect of over 60% in size
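Using CellTiter-Glo luminescence, growth of non-resistant KB-3-1 adenocarcinoma cells is assessed 72 h after pin-tool compound addition at 37 °C. Normalized responses across the concentration series yield fitted curves.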
The depositor's hits bear a star; i = inactive; ? = inconclusive; . = no result given; [ ] = another dose, or the depositor's remark. Compounds with a hit are over-represented: about 10% of the library has one in this group of screens. The call rests on the fitted dose curve; in most records, active means well fitted curve in the direction sought with a large enough effect; inconclusive means small, poorly fitted or top-dose-only effect, or another doubt; inactive means no such curve, though single readings can be large; an effect the other way counts as inactive or inconclusive. Potency means the concentration at half of the fitted maximal effect.

SMILES | MCF10A rerep | SW480 rereplic | RORg inh | Gal4-VP16 FLuc | KB-V1 cytotox | KB-3-1 tox
Cc1cnc(CNc2cc(-c3ccc(N(C)C)cc3)ncn2)cn1 | . | . | -39% | -14% | . | .
Cc1ccc(CCc2nnc(SCC(=O)Nc3cc(Cl)ccc3Cl)n2-c2ccccc2)o1 | ? | 11% | ? | 0% | 15µM* | i
COc1ccc(-c2ccc(C(C)=O)cc2)cc1C1C2C=CCC(C)C2C(=O)N1Cc1ccccc1 (stereo unspecified) | . | . | 14% | 5% | . | .
Cc1cc2oc(=O)cc(CN(C)Cc3cccc(F)c3)c2cc1C | 7% | ? | -18% | -2% | i | i
C[C@H](NC(=O)C[C@@H]1C=C[C@@H](NC(=O)CN2CCOCC2)[C@@H](CO)O1)c1ccccc1 | . | . | . | . | i | i
COc1ccc(C(=O)CC2(O)C(=O)N(Cc3cccc(C(F)(F)F)c3)c3ccccc32)cc1 (stereo unspecified) | . | . | . | . | 15µM* | ?
CCc1cc(C(=O)c2ccc(OC)cc2)c(NC(=O)CN2CCCC2)s1 | 8% | 12% | 2% | 6% | i | i
COc1ccc2oc(-c3cccc(NC(=O)c4ccc(C#N)cc4F)c3)nc2c1 | . | . | . | . | i | i
Cc1ccc(-n2c(=O)c3c(c4cc(C)ccc4n3C)n(CC(=O)Nc3ccc(F)cc3)c2=O)cc1 | . | . | . | . | ? | i
O=C(NC(Nc1nc2ccc([N+](=O)[O-])cc2s1)(C(F)(F)F)C(F)(F)F)c1ccccc1Cl | 21µM* | ? | 6.3µM* | 0.89µM* | i | ?
C[C@@]12C(=O)Nc3cc(F)ccc3C(=O)N1[C@H]1c3cc(Br)ccc3OC[C@@H]1[C@@H]2c1ccccc1 | 7.3µM* | ? | . | . | ? | ?
Cc1nn(-c2ccccc2)c(OC(=O)c2ccccc2F)c1S(=O)(=O)c1ccccc1 | . | . | . | . | ? | i
COc1ccccc1OC(C)C(=O)Nc1ccc(-c2nc3ccccc3s2)cc1 (stereo unspecified) | . | . | . | . | i | i
N#Cc1cc2cc3c(cc2nc1NCCNC(=S)NCCCN1CCOCC1)OCO3 | 21µM* | ? | -33% | -13% | i | i
O=c1[nH]c(=S)[nH]c2nc(-c3cccs3)cc(C(F)(F)F)c12 | -6% | -2% | 11µM* | -12% | i | i
C/C(CCc1ccc2c(c1)OCO2)=N\N=C1\NC(=O)CC(C(=O)Nc2ccc(C(=O)O)cc2)S1 (stereo unspecified) | -1% | 1% | . | . | i | i
COc1cc(NC(=O)c2cc3nc(-c4ccc(C)cc4)cc(C(F)(F)F)n3n2)cc(OC)c1OC | . | . | . | . | i | i
O=C(O)CSCC(=O)Nc1ccc(-c2nc3ccccc3s2)cc1 | ? | 13% | ? | -22% | ? | i
CCN(CC)CCOC(=O)c1ccc(NC(=O)Cn2ncc3c2-c2cc(C)ccc2OC3)cc1 | . | . | . | . | ? | i
Cc1ccc(C(=O)CC(=O)c2ccccc2)cc1 | -6% | 4% | 11µM* | ? | i | i
CCCCn1c(Oc2ccc(C(=O)OC)cc2)nc2c1c(=O)n(C)c(=O)n2C | -36% | -7% | -3% | 0% | 16µM* | i
COc1ccc(N(C)C(=O)CCn2cnc3onc(-c4ccc(F)cc4)c3c2=O)c(OC)c1 | . | . | . | . | ? | i
Cc1nc(S/C(=C/c2ccc(-c3cccc(Cl)c3)o2)C(=O)O)n[nH]1 | ? | 1% | 1.3µM* | 3.5µM* | i | i
CCc1nc(N2CCN(C(=O)c3ccco3)CC2)c2oc3ccccc3c2n1 | ? | 12µM* | 0% | 10% | 21µM* | i
CCCC(=O)Nc1nc(C)c(-c2csc(Nc3ccccc3OC)n2)s1 | 9% | -2% | 30% | -9% | i | i

Screens from PubChem.
